High-throughput results as filed in PubChem BioAssay.
Hits are enriched below; roughly 3.6% of the tested compounds scored in any of these assays.
BoNT A protease = BoNT A light chain protease inhibition | inhibition, % at 10 µM | 360,000 tested, 0.17% active | AID 588499 | multiplex microsphere protease substrate cleavage, flow cytometry; also: plate controls were buffer without enzyme for full effect and enzyme alone for no effect
MazF activator = activators of E. coli MazEF toxin-antitoxin RNase. P0AE70. FAM/BHQ RNA-DNA oligo cleavage fluorescence, 5 h. activation, % at 20 µM. 350,000 tested, 0.32% active. AID 504720; in the data active = activation above about 50%
Autofluor counter = counter-screen for toxin protease inhibitors: compound fluorescence; compound autofluorescence counterscreen, microsphere flow cytometry; active compounds read high; fluorescence intensity (no concentration beside the values); 360,000 tested, 3.1% active; AID 624483; in the data active = fluorescence intensity above about 16000; inconclusive = no clear call, values can overlap the other calls
Anthrax LF inh2 = inhibitors of Bacillus anthracis lethal factor protease | AID 588501 | multiplex microsphere protease cleavage assay, LF | P15917 | inhibition, % at 10 µM | 360,000 tested, 0.12% active; also: plate controls were buffer without enzyme for full effect and enzyme alone for no effect
Target sequence (P15917 whole entry, looked up): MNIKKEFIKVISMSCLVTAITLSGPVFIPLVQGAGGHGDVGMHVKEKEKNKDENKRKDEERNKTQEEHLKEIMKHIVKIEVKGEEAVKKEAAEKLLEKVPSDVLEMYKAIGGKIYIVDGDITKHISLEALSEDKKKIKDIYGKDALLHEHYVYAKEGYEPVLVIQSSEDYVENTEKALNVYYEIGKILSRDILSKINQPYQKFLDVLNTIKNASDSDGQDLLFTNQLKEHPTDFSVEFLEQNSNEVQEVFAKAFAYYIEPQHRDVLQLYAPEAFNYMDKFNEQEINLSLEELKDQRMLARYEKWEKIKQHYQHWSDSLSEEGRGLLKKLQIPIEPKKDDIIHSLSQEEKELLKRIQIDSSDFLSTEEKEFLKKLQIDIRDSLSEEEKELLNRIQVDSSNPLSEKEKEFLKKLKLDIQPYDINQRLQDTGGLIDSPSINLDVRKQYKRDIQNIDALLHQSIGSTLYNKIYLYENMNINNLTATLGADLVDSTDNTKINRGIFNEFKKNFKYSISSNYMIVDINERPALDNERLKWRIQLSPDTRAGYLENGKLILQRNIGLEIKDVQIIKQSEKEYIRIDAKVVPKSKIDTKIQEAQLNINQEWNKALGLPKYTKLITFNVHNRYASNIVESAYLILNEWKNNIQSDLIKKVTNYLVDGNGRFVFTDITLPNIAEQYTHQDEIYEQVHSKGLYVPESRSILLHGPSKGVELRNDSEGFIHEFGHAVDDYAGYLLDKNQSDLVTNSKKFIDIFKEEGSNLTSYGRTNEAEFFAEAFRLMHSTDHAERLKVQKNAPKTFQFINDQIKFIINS
BoNT-F LC inh = BoNT F light chain protease inhibition. Multiplex microsphere protease cleavage assay, flow cytometry. inhibition, % at 10 µM. 360,000 tested, 0.22% active. AID 588497; in the data active = inhibition above about 35%, passing the limit was not always enough; inconclusive = no clear call, values can overlap the other calls; also: plate controls were buffer without enzyme for full effect and enzyme alone for no effect
* hit, by the source's call; ? = inconclusive; . = not tested or not shown. Rule as the data show it, unless noted: active = inhibition above about 30%; inconclusive = no clear call, values can overlap the other calls; inactive = below that.

SMILES	BoNT A protease	MazF activator	Autofluor counter	Anthrax LF inh2	BoNT-F LC inh
Cc1ccc(S(=O)(=O)NCCCCCCNS(=O)(=O)c2ccc(C)cc2)cc1	0	2	3750	0	-2
COc1cccc(C2C(C#N)=C(N)Oc3c2oc(CO)cc3=O)c1OC (configuration not stated)	1	1	22208*	-1	2
COc1cccc(OCCn2ccnc2)c1	0	-1	23533*	-3	0
C=CCn1c(CCNC(=O)c2cccs2)nnc1SCC(=O)Nc1cccc(F)c1	10	0	17039*	1	14
CCCCNC(=O)C1(C)CCCCN1C(=O)c1cccc(OC(F)(F)F)c1 (configuration not stated)	0	.	2755	-7	-1
CCC(/C=C1\Sc2ccc(OC)cc2N1CC)=C\c1sc2ccc(OC)cc2[n+]1CCCS(=O)(=O)[O-]	100*	3	1738	48*	16
CC1Oc2ccccc2N(CC(=O)N(Cc2ccccc2)Cc2ccccn2)C1=O (configuration not stated)	0	3	23187*	-3	-1
O=C1OCCC1Sc1nnc(-c2cccc(Br)c2)o1 (configuration not stated)	2	0	20056*	-3	0
COCC(O)Cn1ccnc1N=Nc1ccccc1 (configuration not stated)	0	.	5481	-1	0
CN(C)c1ccc(NC(=O)COC(=O)CCC(=O)c2ccc(F)cc2)cc1	-1	3	21300*	-3	-6
CNC(=S)N/N=C1\C(=O)c2cccc3cccc1c23	-20	-2	17615*	6	-414
COc1cc(NC(=O)c2cc3nc(C4CC4)cc(C(F)(F)F)n3n2)c(OC)cc1Cl	-4	-1	24788*	-3	-3
Cc1cccc(-n2ncc3c(NCc4ccccc4)ncnc32)c1	0	-3	5721	1	7
COn1c(-c2ccccc2)c(C=O)c2ccccc21	-102	-2	37117*	-71	?
N[C@@H](Cc1c[nH]c2ccccc12)c1nnc(SCc2ccccc2F)o1	1	-6	22370*	-1	-4
Cc1c(C(=O)Oc2cc(N)n(S(C)(=O)=O)n2)cccc1[N+](=O)[O-]	0	74*	1969	0	5
CCN(CC)S(=O)(=O)c1cccc(C(=O)NCC2(N3CCOCC3)CCCCC2)c1	5	1	3921	-2	22
CCN(CC)C(=O)C1=C(C)N(Cc2ccc(F)cc2)C(=O)C(CC(=O)NCC2CCCCC2)C1 (configuration not stated)	0	13	3314	-5	-4
Cc1ccc(CCNC(=O)C2CCC(=O)N2CCc2ccccc2)cc1 (configuration not stated)	-2	4	3838	-3	9
CCOC(=O)N1CCN(c2cc3[nH]c(=S)[nH]c3cc2F)CC1	8	-8	21312*	0	8
O=C(c1ccc(Cl)cc1)N1CCC(c2nc(-c3cccs3)no2)CC1	-5	3	23989*	-1	-6
O=C(NCCCCc1ccccc1)C1CCCC1	2	-1	3013	-11	-12
Cc1cc(-n2nc(C)cc2C)n2nc(C)c(-c3ccc(Cl)cc3)c2n1	13	-19	17908*	-20	18
CCOC(=O)CSc1n[nH]c(-c2ccco2)n1	0	2	5814	-4	-1
O=C(Cn1nc(C(F)(F)F)c2c1CCCC2)N1CCOCC1	-1	-13	4776	0	0
SMILES	BoNT A protease	MazF activator	Autofluor counter	Anthrax LF inh2	BoNT-F LC inh
CCOC(=O)/C(C(N)=NCc1ccco1)=C(/O)c1ccccc1	0	-6	23453*	-1	-2
CCOC(=O)C1CCCN(C(=O)c2ccc(Cl)c(S(=O)(=O)N3CCc4ccccc43)c2)C1 (configuration not stated)	0	14	3980	-4	2
Cc1cc(C=C2C(=O)N(C)C(=S)N(C)C2=O)c(C)n1-c1ccncc1	.	-3	.	.	.
CC(C)CNC(=O)CN(c1ccccc1)S(=O)(=O)c1ccccc1[N+](=O)[O-]	-1	10	3852	-8	-22
CCNC(=S)NNC(=O)c1ccc(OC(F)F)cc1	0	2	23106*	-2	2
CC(C)n1ncc2c(C(=O)NCCc3ccc(F)cc3)cc(C3CC3)nc21	1	0	6360	-4	-3
CCCOc1ccc(F)cc1-c1cc(C(=O)Nc2ccc(OC)cc2C)[nH]n1	0	.	3815	-3	-4
O=C(NCCCN1CCCC1=O)NC1CCCCC1	0	-5	4023	2	-6
O=C(c1cccs1)N(Cc1ccccn1)Cc1ccco1	-1	7	24079*	-3	-1
Cc1ccc(N(C(C)C(=O)Nc2cccc(N(C)S(C)(=O)=O)c2)S(C)(=O)=O)cc1 (configuration not stated)	-2	5	4666	-1	-14
CN(C)S(=O)(=O)c1ccc(S(=O)(=O)N(CC(=O)Nc2ccccc2)Cc2ccco2)cc1	0	1	2480	1	-3
Cc1ccc(S(=O)(=O)N(CC(=O)N2CCN(c3ccc(F)cc3)CC2)C2CCCCC2)cc1	-1	7	23859*	1	-7
O=C(O)c1ccc2nc(C(F)(F)F)[nH]c2c1	?	8	21497*	0	-5
Cc1cccc(NC(=O)c2ccc(Cn3cc(C(F)(F)F)ccc3=O)cc2)c1	-1	8	16900*	-2	0
Cc1ccc(S(=O)(=O)N2CCN(S(=O)(=O)c3ccccc3)C2)cc1	3	0	21096*	-5	4
O=c1[nH]c2cccc(Cl)c2c2ccccc12	1	-6	3623	-5	1
CCOc1cc(C(=O)NCC(=O)N2CCC3(CC2)NCCc2[nH]cnc23)cc(OCC)c1OCC	0	2	5885	0	0
COc1ccccc1CC(=O)Nc1ccc([N+](=O)[O-])cc1O	0	-23	4835	0	2
Cc1ccc(-n2nnnc2SCc2nc3sc(C)c(C)c3c(=O)[nH]2)cc1	1	68*	8852	0	-4
COc1ccccc1NC(=O)CNS(=O)(=O)c1ccccc1	?	-1	21927*	1	-6
O=C(CCCN1C(=O)c2ccccc2C1=O)Oc1ccc(F)cc1	-1	-7	23354*	-1	-3
Cc1noc(C)c1C(=O)N1CCN(C(=O)c2sc3cc(Cl)ccc3c2Cl)CC1	2	0	18980*	-9	1
COC(=O)c1cnc(SC)nc1C	?	-2	20134*	0	0
CCOC(=O)c1sc2cccc(Cl)c2c1N	1	3	4672	0	6
CCOC(=O)c1sc(NC(=O)CSc2n[nH]c(-c3ccc(Cl)cc3Cl)n2)c(C#N)c1C	?	1	23279*	0	-2
CSCCC(NC(=O)OC(C)(C)C)C(=O)NC(C(=O)NC(CC(C)C)C(N)=O)C(C)C (configuration not stated)	2	6	9295	11	72*
CCCCOCCCNC(=O)C[C@@H]1C[C@@]2(C(=O)OCC)CCCC=C2N(Cc2ccc(Cl)cc2Cl)C1=O	-2	.	4499	-17	-8
Cc1cc(NC(=O)CSc2nnc3ccccn23)no1	-5	2	17051*	-4	15
Cc1ccc(NC(=O)N2CCC(=O)N2)cc1	-3	1	23674*	-8	-5
